Of roughly 8,800 targets only a part is listed; those with a hit were picked by preference. About 0.5% of all pairs of compound and target were hits. A number with no mark means an inactive call.
Tests used:
Assay in all cases: log2 fold change, soluble protein after heating vs DMSO (PISA); higher = thermal stabilisation; K562 lysate, 10 uM; active = over 0.2 and 3.5 SD of the protein, either way, in both replicates (recomputed)
[1] = compound: CCCS(=O)(=O)Nc1ccc(F)c(C(=O)c2c[nH]c3ncc(-c4ccc(Cl)cc4)cc23)c1F [vemurafenib]
Procedure, shortened: (§1)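 To prepare the extract, K562 pellets were dounce-homogenised in PBS pH 7.4 with 1 mM MgCl2, giving crude material at 1 mg/mL protein. This was treated with 10 μM compound for 30 min, then heated in aliquots for 3 min over 48°C-58°C before pooling and addition of NP-40 to 0.5% at 4°C. Centrifugation at 21,000xg for 90 min left soluble protein in the supernatant, which TMTpro 16plex LC-MS/MS quantified with equalised channel sums. Results are log-two fold changes in thermal stability compared with solvent controls, from duplicates.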

[2] = compound: CCCS(=O)(=O)Nc1ccc(F)c(C(=O)c2c[nH]c3ncc(Cl)cc23)c1F
Procedure, shortened: as §1

[3] = compound: CCN(CCCOc1ccc2c(Nc3cc(CC(=O)Nc4cccc(F)c4)[nH]n3)ncnc2c1)CCOP(=O)(O)O [barasertib]
Procedure, shortened: as §1

[4] = compound: CC[C@@H]1C(=O)N(C)c2cnc(Nc3ccc(C(=O)NC4CCN(C)CC4)cc3OC)nc2N1C1CCCC1
Procedure, shortened: as §1

[5] = compound: CC[C@@H]1C(=O)N(C)c2cnc(Nc3ccc(C(=O)N[C@H]4CC[C@H](N5CCN(CC6CC6)CC5)CC4)cc3OC)nc2N1C(C)C [volasertib]
Procedure, shortened: as §1

[6] = compound: CCn1c(C(=O)N(C2CC2)C2CC2)cc2c3c(ncn3C)c(Nc3cc(C)n(C)n3)nc21
Procedure, shortened: as §1

[7] = compound: CCn1cc(-c2ccnc3[nH]c(-c4cccc(CN(C)C)c4)cc23)c(-c2ccc(NC(=O)N(C)C)cc2)n1
Procedure, shortened: as §1

[8] = compound: CN1CCC(CNc2ccc3ncc(-c4cccc(OC(F)(F)F)c4)n3n2)CC1
Procedure, shortened: as §1

[9] = compound: CN1CCN(CCOc2cc(OC3CCOCC3)c3c(Nc4c(Cl)ccc5c4OCO5)ncnc3c2)CC1 [saracatinib]
Procedure, shortened: as §1

[10] = compound: CN1CCN(c2nc(C3=C(c4c[nH]c5ccccc45)C(=O)NC3=O)c3ccccc3n2)CC1 [sotrastaurin]
Procedure, shortened: as §1

UniProt O14617, sequence (O14617 whole entry, looked up): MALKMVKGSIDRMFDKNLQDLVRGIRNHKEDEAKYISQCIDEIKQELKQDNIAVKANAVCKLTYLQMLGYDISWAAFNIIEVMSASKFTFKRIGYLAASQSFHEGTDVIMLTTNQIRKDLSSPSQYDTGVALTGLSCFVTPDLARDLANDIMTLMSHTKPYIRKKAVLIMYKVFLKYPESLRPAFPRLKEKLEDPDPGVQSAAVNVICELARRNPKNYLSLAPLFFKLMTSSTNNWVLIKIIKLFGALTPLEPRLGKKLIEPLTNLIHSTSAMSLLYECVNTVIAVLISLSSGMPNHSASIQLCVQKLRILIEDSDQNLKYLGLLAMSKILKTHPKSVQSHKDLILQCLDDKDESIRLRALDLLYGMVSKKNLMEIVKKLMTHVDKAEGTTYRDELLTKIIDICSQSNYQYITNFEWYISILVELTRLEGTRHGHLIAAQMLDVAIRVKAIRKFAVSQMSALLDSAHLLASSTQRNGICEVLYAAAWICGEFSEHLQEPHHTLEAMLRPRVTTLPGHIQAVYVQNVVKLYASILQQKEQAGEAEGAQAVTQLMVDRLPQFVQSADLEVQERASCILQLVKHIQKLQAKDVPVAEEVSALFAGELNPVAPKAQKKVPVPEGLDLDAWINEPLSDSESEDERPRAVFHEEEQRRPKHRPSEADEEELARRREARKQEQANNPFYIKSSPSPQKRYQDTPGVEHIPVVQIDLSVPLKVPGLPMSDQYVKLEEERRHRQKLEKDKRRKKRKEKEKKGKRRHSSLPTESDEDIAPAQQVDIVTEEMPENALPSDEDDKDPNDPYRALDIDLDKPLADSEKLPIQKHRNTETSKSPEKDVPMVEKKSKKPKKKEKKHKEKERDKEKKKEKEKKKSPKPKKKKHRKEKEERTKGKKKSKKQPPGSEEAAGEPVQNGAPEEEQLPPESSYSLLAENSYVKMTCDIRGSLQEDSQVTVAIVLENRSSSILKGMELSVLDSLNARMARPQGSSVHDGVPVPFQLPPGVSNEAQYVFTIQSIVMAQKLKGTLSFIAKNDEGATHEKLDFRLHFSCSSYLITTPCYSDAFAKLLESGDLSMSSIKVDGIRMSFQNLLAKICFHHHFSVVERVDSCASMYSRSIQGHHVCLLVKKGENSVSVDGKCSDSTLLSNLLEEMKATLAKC
UniProt Q02252, sequence (Q02252 whole entry, looked up): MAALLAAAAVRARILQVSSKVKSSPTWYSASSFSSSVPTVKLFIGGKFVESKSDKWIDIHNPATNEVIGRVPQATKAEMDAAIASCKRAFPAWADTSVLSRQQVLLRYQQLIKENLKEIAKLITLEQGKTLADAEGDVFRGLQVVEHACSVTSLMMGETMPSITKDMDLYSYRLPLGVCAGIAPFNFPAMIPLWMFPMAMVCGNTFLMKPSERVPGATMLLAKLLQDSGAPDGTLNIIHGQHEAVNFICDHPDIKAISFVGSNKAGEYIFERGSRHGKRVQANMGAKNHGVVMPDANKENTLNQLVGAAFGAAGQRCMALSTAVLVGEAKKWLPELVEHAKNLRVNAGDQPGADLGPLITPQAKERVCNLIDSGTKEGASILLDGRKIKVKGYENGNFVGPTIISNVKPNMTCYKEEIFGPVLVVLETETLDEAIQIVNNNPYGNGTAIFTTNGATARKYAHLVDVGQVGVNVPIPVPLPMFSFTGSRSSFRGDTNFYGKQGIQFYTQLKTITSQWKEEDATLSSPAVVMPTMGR
UniProt Q9UPW5, sequence (Q9UPW5 whole entry, looked up): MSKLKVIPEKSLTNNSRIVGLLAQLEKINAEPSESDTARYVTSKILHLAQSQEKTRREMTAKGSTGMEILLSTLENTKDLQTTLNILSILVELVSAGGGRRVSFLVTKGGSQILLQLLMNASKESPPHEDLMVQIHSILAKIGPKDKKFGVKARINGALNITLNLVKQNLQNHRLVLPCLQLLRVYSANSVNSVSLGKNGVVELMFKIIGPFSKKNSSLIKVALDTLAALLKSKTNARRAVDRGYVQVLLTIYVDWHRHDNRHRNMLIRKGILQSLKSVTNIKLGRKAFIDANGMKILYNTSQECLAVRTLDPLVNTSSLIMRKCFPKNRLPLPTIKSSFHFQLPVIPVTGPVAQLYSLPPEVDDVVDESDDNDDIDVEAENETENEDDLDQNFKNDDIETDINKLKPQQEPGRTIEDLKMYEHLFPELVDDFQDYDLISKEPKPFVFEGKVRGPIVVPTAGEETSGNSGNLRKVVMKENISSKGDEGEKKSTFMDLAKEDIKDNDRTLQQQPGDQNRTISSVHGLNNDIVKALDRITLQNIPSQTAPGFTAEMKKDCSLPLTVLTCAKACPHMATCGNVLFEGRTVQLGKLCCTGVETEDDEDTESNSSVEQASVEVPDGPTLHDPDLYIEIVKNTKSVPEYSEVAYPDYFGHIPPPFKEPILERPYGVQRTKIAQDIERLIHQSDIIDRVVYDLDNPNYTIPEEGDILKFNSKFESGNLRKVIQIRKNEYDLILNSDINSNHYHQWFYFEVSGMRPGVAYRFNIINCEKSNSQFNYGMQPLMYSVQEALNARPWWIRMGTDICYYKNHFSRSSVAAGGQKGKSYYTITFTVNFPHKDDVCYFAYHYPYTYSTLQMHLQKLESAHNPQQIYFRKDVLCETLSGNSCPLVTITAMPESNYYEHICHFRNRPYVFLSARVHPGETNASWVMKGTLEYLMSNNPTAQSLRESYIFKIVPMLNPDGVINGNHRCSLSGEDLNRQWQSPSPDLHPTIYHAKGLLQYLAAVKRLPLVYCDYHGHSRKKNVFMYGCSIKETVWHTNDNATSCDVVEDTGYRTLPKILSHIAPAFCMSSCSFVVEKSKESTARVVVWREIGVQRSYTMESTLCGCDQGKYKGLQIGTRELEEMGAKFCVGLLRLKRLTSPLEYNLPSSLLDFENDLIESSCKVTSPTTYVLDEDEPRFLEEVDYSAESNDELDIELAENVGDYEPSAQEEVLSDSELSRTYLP
UniProt P31751, sequence (P31751 whole entry, looked up): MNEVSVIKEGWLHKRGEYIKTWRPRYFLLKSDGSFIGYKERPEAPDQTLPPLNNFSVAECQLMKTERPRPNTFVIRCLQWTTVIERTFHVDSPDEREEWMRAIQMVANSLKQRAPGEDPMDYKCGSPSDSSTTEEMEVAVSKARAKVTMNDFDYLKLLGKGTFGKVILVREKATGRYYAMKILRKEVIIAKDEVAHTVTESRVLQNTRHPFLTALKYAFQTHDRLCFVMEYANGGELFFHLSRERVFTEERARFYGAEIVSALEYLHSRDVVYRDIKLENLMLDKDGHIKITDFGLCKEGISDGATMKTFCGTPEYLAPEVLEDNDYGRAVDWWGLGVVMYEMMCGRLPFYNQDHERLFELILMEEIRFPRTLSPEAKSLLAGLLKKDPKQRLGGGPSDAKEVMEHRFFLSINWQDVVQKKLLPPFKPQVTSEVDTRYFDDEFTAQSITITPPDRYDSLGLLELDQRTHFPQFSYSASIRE
UniProt Q96BM9, sequence (Q96BM9 whole entry, looked up): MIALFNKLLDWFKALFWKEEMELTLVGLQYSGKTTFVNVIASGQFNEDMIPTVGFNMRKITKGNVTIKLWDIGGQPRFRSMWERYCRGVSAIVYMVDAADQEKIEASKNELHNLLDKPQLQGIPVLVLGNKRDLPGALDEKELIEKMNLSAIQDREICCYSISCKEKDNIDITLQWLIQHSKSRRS
UniProt Q9UHB7, sequence (Q9UHB7 whole entry, looked up): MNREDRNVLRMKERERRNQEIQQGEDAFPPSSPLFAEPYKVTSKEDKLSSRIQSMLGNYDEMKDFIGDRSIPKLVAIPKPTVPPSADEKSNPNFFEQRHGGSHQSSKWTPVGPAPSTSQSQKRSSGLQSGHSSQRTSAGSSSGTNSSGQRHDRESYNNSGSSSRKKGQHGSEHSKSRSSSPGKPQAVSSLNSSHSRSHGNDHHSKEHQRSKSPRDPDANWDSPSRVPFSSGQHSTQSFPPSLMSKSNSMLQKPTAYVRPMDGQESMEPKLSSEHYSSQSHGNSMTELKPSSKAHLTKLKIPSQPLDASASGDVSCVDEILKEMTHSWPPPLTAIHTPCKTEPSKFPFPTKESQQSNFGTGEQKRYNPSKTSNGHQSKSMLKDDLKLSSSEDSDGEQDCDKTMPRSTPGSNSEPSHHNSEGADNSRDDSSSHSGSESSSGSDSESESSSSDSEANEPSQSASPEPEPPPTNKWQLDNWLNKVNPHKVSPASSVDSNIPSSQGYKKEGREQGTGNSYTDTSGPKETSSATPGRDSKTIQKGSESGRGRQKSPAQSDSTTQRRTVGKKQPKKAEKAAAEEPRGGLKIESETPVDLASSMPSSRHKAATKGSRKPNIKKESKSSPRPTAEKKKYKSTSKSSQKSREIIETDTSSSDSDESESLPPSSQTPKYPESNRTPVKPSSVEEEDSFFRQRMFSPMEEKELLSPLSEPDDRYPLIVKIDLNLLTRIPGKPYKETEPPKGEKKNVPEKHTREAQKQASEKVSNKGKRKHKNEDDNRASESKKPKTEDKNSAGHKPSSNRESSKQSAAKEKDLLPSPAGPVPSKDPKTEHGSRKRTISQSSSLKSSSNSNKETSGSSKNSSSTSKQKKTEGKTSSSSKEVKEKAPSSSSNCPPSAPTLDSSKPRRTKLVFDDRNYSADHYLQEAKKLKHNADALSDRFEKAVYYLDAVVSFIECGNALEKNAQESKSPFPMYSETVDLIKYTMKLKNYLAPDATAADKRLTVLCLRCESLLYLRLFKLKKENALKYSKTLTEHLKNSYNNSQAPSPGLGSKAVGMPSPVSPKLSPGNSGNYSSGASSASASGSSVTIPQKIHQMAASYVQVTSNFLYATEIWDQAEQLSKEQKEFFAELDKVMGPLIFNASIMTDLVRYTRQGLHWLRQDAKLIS
UniProt Q9P1F3, sequence (Q9P1F3 whole entry, looked up): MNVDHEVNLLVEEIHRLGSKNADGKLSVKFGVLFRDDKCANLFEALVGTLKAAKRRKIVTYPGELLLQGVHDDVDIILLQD
UniProt Q9BT30, sequence (Q9BT30 whole entry, looked up): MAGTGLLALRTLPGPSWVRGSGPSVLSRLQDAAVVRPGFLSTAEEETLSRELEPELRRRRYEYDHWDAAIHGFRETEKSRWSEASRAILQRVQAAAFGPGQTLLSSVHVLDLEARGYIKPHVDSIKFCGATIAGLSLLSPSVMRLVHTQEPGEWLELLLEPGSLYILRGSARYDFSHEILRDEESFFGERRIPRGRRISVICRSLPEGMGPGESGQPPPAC

Target | log2 fold change [1] | log2 fold change [2] | log2 fold change [3] | log2 fold change [4] | log2 fold change [5] | log2 fold change [6] | log2 fold change [7] | log2 fold change [8] | log2 fold change [9] | log2 fold change [10]
ACTBL2 (UniProt Q562R1) | -0.097 | 0.089 | -0.117 | 0.098 | -0.166 | 0.105 | 0.417 | -0.023 | -0.108 | 0.049
AFF1 isoform 2 (UniProt P51825) | -0.059 | 0.007 | 0.033 | 0.068 | -0.043 | -0.023 | -0.307 | 0.125 | -0.015 | 0.029
ABCC5 (UniProt O15440) | -0.603 (active) | -0.001 | -0.034 | -0.067 | -0.136 | 0.145 | -0.137 | -0.022 | 0.013 | 0.018
AKT2 (UniProt P31751) | 0.008 | 0 | -0.026 | -0.024 | -0.031 | 0.025 | 0.007 | 0.004 | -0.011 | 0.017
ANP32A (UniProt P39687) | -0.025 | 0.052 | -0.007 | -0.011 | 0.006 | -0.008 | -0.085 | 0.062 | -0.033 | -0.002
ALDH6A1 (UniProt Q02252) | 0.055 | 0.027 | 0.043 | -0.009 | -0.025 | 0.015 | -0.111 | 0.022 | -0.324 (active) | -0.082
AFF4 (UniProt Q9UHB7) | 0.157 | -0.012 | -0.072 | 0.001 | -0.019 | 0.023 | -0.133 | -0.04 | -0.009 | 0.002
ALG8 (UniProt Q9BVK2) | -0.038 | -0.013 | 0 | -0.084 | 0.034 | 0.045 | -0.316 (active) | 0.001 | 0.005 | 0.038
ALDH1B1 (UniProt P30837) | 0.008 | 0.017 | -0.022 | 0.029 | -0.013 | -0.062 | -0.015 | 0.108 | 0.011 | 0.022
ARL8A (UniProt Q96BM9) | -0.029 | -0.26 | -0.026 | -0.001 | -0.037 | -0.03 | 0.558 (active) | -0.199 | 0.03 | 0.022
ARAP1 (UniProt Q96P48) | -0.014 | 0.006 | 0.013 | -0.034 | -0.085 | 0.029 | -0.076 | 0.015 | -0.001 | 0.006
ARMC6 (UniProt Q6NXE6) | -0.053 | 0.02 | 0.071 | -0.136 | -0.056 | 0.019 | 0.002 | -0.035 | 0.013 | 0.019
ABHD16A (UniProt O95870) | 0.074 | 0.012 | 0.026 | 0.141 | 0.002 | -0.059 | -0.001 | 0.019 | 0.021 | 0.051
AIMP2 (UniProt Q13155) | -0.026 | 0.022 | 0.031 | -0.131 | -0.063 | -0.019 | -0.008 | -0.079 | 0.018 | 0.015
ABI1 isoform 9 (UniProt Q8IZP0) | -0.021 | 0.005 | -0.01 | 0.052 | -0.038 | -0.001 | -0.116 | 0.217 | -0.029 | -0.019
ANP32E (UniProt Q9BTT0) | -0.012 | 0.004 | -0.064 | 0.059 | -0.001 | -0.011 | -0.058 | 0.024 | 0.028 | -0.023
AGPS (UniProt O00116) | 0.028 | 0.008 | -0.021 | 0.06 | 0.011 | 0.025 | -0.082 | 0.012 | -0.009 | -0.016

Target | log2 fold change [1] | log2 fold change [2] | log2 fold change [3] | log2 fold change [4] | log2 fold change [5] | log2 fold change [6] | log2 fold change [7] | log2 fold change [8] | log2 fold change [9] | log2 fold change [10]
AP4B1 (UniProt Q9Y6B7) | 0.026 | 0.087 | 0.028 | -0.01 | -0.009 | 0.011 | -0.035 | 0.02 | 0.042 | -0.027
ACLY (UniProt P53396) | 0.017 | 0.01 | -0.003 | -0.035 | -0.031 | -0.003 | -0.049 | 0.026 | -0.007 | 0.016
ACSL4 (UniProt O60488) | 0.061 | -0.007 | -0.006 | -0.029 | -0.001 | 0.036 | 0.008 | -0.02 | 0.047 | 0.043
ARAF (UniProt P10398) | 0.411 (active) | 0.058 | 0.015 | -0.069 | -0.038 | -0.015 | 0.042 | 0 | 0.005 | 0.002
ANKRD44 isoform 2 (UniProt Q8N8A2) | 0.056 | 0.019 | 0.058 | -0.308 | 0.054 |  | -1.9 (active) | 0.616 |  | 
AGTPBP1 (UniProt Q9UPW5) | 0.151 | 0.075 | -0.223 | 0.036 | -0.089 | -0.013 | 0.013 | -0.409 (active) | 0.108 | -0.126
ABRACL (UniProt Q9P1F3) |  | -0.074 | 0.06 |  | -0.001 |  | 0.156 | 0.053 | 0.134 | 0
ALDH2 (UniProt P05091) | -0.083 | 0.011 | -0.012 | -0.012 | -0.017 | -0.011 | 0.007 | -0.009 | 0.012 | 0
ANP32E isoform 3 (UniProt Q9BTT0) | 0.034 |  | -0.086 | -0.026 |  |  | -0.724 (active) | 0.468 |  | 
ABL1 isoform 2 (UniProt P00519) | 0.05 | 0.125 | 0.031 | -0.03 | -0.012 | -0.048 | 0.156 | -0.097 |  | -0.012
ACTG1 (UniProt K7EM38) |  | -0.259 |  | -0.208 | -0.124 |  |  |  |  | 
AP5B1 (UniProt Q2VPB7) |  | 0.062 | 0.035 | 0.066 | 0.011 | 0.001 | 0.002 | 0.045 | -0.014 | -0.062
ACAT1, A0A5F9ZHJ0 |  |  |  |  |  | -0.131 | -0.006 | 0.081 |  | 
ANXA13 isoform 2 (UniProt P27216) | -0.129 | -0.071 | 0.091 |  | -0.035 | 0.131 | -0.179 | 0.106 | 0.004 | -0.001
ALKBH7 (UniProt Q9BT30) |  |  |  | -0.031 |  | 0.072 | 0.233 | -0.2 | -0.012 | -0.016
ACVR1 (UniProt Q04771) |  |  | -0.115 |  |  |  | -0.244 | 0.815 (active) |  | 
AP3D1 isoform 2 (UniProt O14617) | 0.002 | -0.085 |  |  | -0.012 |  | -0.231 | 0.058 |  | 
